# Experimental data from PubChem BioAssay (EPA / NIEHS).
# Several values for one entry are separate records, joined by “and”; a condition that tells them apart may be missing. Equal values may be shown once. Where a structure was tested more than once in an assay, its records may differ in their call. Activity calls are given as the source filed them. Rule for the calls: active = hit-call score of the fitted dose curve at least 0.9, where 1 is the maximum; inactive = score below 0.9.
# Molecular target: X-box-binding protein 1 (Homo sapiens) (UniProt P17861)
# Sequence (P17861 whole entry, looked up): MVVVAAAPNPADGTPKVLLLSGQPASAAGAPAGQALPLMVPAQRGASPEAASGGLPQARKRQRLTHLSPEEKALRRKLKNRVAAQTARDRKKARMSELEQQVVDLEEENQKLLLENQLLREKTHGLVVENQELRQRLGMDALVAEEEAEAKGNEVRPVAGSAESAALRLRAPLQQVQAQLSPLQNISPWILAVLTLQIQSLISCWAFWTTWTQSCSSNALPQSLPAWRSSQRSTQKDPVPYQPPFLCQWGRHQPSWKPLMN
# Test: ATG_Xbp1_CIS: Attagene CIS-FACTORIAL HepG2 Assay for human X-box Binding Protein 1 (XBP1) (AID 2282972)
# Settings: HepG2 XBP1 cis-element reporter, Attagene multiplex; actives raise or lower the signal
# Procedure: ATG_CIS is a cell-based, multiplexed-readout assay that uses HepG2, a human liver cell line, with measurements taken at 24 hours after chemical dosing in a 24-well plate.ATG_Xbp1_CIS is one of 52 assay component(s) measured or calculated from the ATG_CIS assay. It is designed to make measurements of mRNA induction, a form of inducible reporter, as detected with fluorescence intensity signals by Reverse transcription polymerase chain reaction (RT-PCR) and Capillary electrophoresis technology.Data from the assay component ATG_Xbp1_CIS was analyzed into 1 assay endpoint. This assay endpoint, ATG_Xbp1_CIS, was analyzed with bidirectional fitting relative to DMSO as the negative control and baseline of activity. Using a type of inducible reporter, measures of mRNA for gain or loss-of-signal activity can be used to understand the reporter gene at the transcription factor-level as they relate to the gene XBP1. Furthermore, this assay endpoint can be referred to as a primary readout, because this assay has produced multiple assay endpoints where this one serves a reporter gene function. To generalize the intended target to other relatable targets, this assay endpoint is annotated to the dna binding intended target family, where the subfamily is basic leucine zipper.
# Human liver HepG2 cells are transiently transfected with multiple reporter transcription units (MRTUs) in 6-well plates using FuGene 6 reagent (Roche; 3 ml FuGene/1 mg DNA). The MRTU constructs are regulated by a cis-regulating element (promoter). […] A major difference between the CIS and TRANS system is that in CIS activities of endogenous TFs are measured, whereas the TRANS assay evaluates changes in activities of exogenous, chimeric NR-Gal4 proteins. […] At the end of 24 hour incubation, total RNA was isolated using TriZol reagent (Invitrogen). The isolated RNA is then reverse-transcribed using oligo(dT) primer and Mo-MLV reverse transcriptase (Invitrogen) with DNAse I (Ambion) treatment for 30 min. The one-tenth of the produced cDNA was amplified by PCR using Taq DNA polymerase (Invitrogen) and two reporter sequence-specific primers. The PCR products were fluorescently labeled by primer extension with 6-arboxyfluorescein (6-FAM) 5'-labeled reporter sequence-specific primer (2 min at 95 C, 20 s at 68 C and 10 min at 72 C) and these products were digested with 5U of HpaI (New England Biolabs) for 2h at 37 C. The fragments were purified using Qiaquick PCR columns (Qiagen), analyzed on an ABI 3130xL genetic analyzer (Applied Biosystems) with peak positions identified by using a set of X-rhodamine (ROX)-labeled MapMarker1000 molecular weight standards (BioVentures). The raw capillary electrophoresis data was processed using Attagraph software (Attagene).
Compound,outcome,AC50
Cc1cccc(C)c1N,inactive,–
ClC(Cl)=C(c1ccc(Cl)cc1)c1ccc(Cl)cc1,inactive,150 µM (active)
Cc1ccc(O)c(C)c1,inactive,–
N#Cc1ccc(N(CC(N)=O)CC(F)(F)F)cc1C(F)(F)F,inactive,–
CCCCCCOC(=O)c1ccccc1C(=O)OCCCCCC,inactive,–
COc1ccc(O)c(C(C)(C)C)c1,–,100 µM (active)
O=C(O)C(F)(F)C(F)(F)C(F)(F)C(F)(F)C(F)(F)C(F)(F)C(F)(F)C(F)(F)C(F)(F)F,inactive,50.8 µM (active) and 50 µM (active)
CCOC(=O)C(O)(c1ccc(Cl)cc1)c1ccc(Cl)cc1,inactive,–
C[C@]12CCC(=O)C=C1CC[C@@H]1[C@@H]2CC[C@@]2(C)[C@H]1CC[C@]2(C)O,inactive,–
Cc1cc(O)ccc1Cl,inactive,–
Cc1ccccc1O,inactive,–
Nc1ccc(-c2ccc(N)cc2)cc1,inactive,–
Oc1ccc(C(c2ccc(O)cc2)(C(F)(F)F)C(F)(F)F)cc1,inactive,18.1 µM (active) and 17.3 µM (active) and 17.8 µM (active)
CCC(C)c1cc([N+](=O)[O-])cc([N+](=O)[O-])c1O (stereo unspecified),–,10.2 µM (active)
Clc1ccc(C(Cl)(Cl)Cl)cc1,inactive,–
O=C(NC(=O)c1c(F)cccc1F)Nc1cc(Cl)c(OC(F)(F)C(F)F)c(Cl)c1,inactive,–
Cc1cccc([N+](=O)[O-])c1,inactive,–
c1ccc(-c2ccccc2)cc1,inactive,–

Compound,outcome,AC50
Clc1ccc(C(c2ccccc2Cl)C(Cl)(Cl)Cl)cc1 (stereo unspecified),inactive,70.5 µM (active) and 101 µM (active) and 46.4 µM (active)
O=C(O)C(F)(F)C(F)(F)C(F)(F)C(F)(F)C(F)(F)F,inactive,–
CCOCCOC(C)=O,inactive,–
CCCCCCCCCC[N+](C)(C)CCCCCCCCCC,inactive,–
C=CC(=O)NCNC(=O)C=C,inactive,–
CCCN(CCC)N=O,inactive,–
ClC1=C(Cl)[C@]2(Cl)[C@@H]3[C@H]4C[C@H]([C@@H]5O[C@H]45)[C@@H]3[C@@]1(Cl)C2(Cl)Cl,inactive,–
Cc1cc(-c2ccc(N)c(C)c2)ccc1N,inactive,–
COS(=O)(=O)OC,inactive,–
NS(=O)(=O)C(F)(F)C(F)(F)C(F)(F)C(F)(F)C(F)(F)C(F)(F)C(F)(F)C(F)(F)F,–,41.7 µM (active) and 39.9 µM (active) and 50 µM (active)
CCC(=O)O[C@H]1CC[C@H]2[C@@H]3CCC4=CC(=O)CC[C@]4(C)[C@H]3CC[C@]12C,–,141 µM (active) [middle of 4 runs]
Cc1ccccc1CO[C@@H]1C[C@@]2(C(C)C)CC[C@]1(C)O2,inactive,–
CCC(C)(c1ccc(O)cc1)c1ccc(O)cc1,inactive,54.8 µM (active) and 52.7 µM (active) and 16.7 µM (active)
ClC1=C(Cl)[C@]2(Cl)[C@@H]3[C@@H]4C[C@@H]([C@H]5O[C@@H]45)[C@@H]3[C@@]1(Cl)C2(Cl)Cl,inactive,–
O=NN(c1ccccc1)c1ccccc1,inactive,–
CCC(C)(CC)c1cc(NC(=O)c2c(OC)cccc2OC)on1,inactive,–
CC(C)(O)C(=O)Nc1ccc([N+](=O)[O-])c(C(F)(F)F)c1,inactive,54.9 µM (active)
